The list is not random: actives were taken first. Their share in the collection is about 2.1%.
NSD2 inh = NSD2 (human) methyltransferase inhibition | actives 0.54% (n = 310,000) | inhibition, % at 12.5 µM | O96028 | NSD2 peptide methylation, AlphaScreen, 120 min; in the data active = inhibition above about 50%
PGC1a acetyl inh = lowers PGC1a acetylation signal in U2OS cells | actives 0.17% (n = 350,000) | inhibition, % at 15.6 µM | AlphaScreen anti-acetyl-lysine; with virally co-expressed GCN5 acetyltransferase;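 active = every replicate shows inhibition of at least 40%; inconclusive = mean inhibition at least 40% but some replicate below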
INS-1E GSIS act = GLuc luminescence reporter in INS-1E cells, primary screen for activators of glucose-dependent secretion of insulin | INS-1E GLuc reporter insulin secretion, 2-3 h | activation, % at 16.6 µM | actives 0.61% (n = 370,000) | AID 743287;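 active = lowest replicate activation of at least 40%, so every replicate reaches that level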
AF4-AF9 inh = inhibitors of human MLL-AF4/AF9 interaction; AID 651704; P42568; actives 0.47% (n = 350,000); inhibition, % at 10 µM; AlphaScreen, biotin-AF4 peptide binding to FLAG-AF9;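 active = every replicate reaching a set inhibition limit, whatever the replicate mean, cut at about 25% in these data; inconclusive = mean inhibition reaches that limit but some replicates miss it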
Target sequence (P42568 whole entry, looked up): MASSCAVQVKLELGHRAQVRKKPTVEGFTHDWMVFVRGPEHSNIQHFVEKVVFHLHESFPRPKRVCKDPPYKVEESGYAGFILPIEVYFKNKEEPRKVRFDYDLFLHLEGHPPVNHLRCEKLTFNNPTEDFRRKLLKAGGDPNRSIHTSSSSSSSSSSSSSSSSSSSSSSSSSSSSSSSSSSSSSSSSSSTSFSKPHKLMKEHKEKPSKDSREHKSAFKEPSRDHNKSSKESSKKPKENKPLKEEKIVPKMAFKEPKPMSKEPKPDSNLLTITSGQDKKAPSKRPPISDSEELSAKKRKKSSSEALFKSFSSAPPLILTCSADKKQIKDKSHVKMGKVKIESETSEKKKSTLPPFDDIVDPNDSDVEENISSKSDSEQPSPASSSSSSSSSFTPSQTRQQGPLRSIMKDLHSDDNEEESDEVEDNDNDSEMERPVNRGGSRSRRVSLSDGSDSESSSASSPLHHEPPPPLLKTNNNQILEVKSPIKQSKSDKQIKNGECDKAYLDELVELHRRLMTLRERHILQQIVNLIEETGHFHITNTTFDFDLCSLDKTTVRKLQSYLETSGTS
Env fusion inh = HIV envelope-mediated fusion inhibition; HeLa-JRFL Env/CEM21 cell fusion, luciferase; inhibition, % at 12.3 µM; actives 1.1% (n = 360,000); AID 651610;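 active = mean replicate inhibition score of at least 50 and every replicate individually at or above 50; inconclusive = only one of the two criteria met; inactive = mean below 50 and not all replicates reaching 50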
Each line names hits and unclear results; the compound was inactive in the other large screens; [ ] = another dose, or the depositor's remark.

CN(c1ccc(Cl)cc1)c1cc(=O)n(C)c2ccccc12	none (no result: INS-1E GSIS act, AF4-AF9 inh, Env fusion inh)
COc1cc(NC(=O)c2ccc3c(c2)OCCO3)ccc1NC(=O)c1ccco1	none
CC(=O)Nc1ccc(NC(=O)c2nc(S(=O)(=O)Cc3ccccc3)ncc2Cl)cc1	INS-1E GSIS act 60 (no result: PGC1a acetyl inh)
O=C(C[C@H]1C[C@@H]2c3cc(NS(=O)(=O)c4ccc(F)cc4)ccc3O[C@@H]2[C@@H](CO)O1)NCc1ccc(-c2ccccc2)cc1	Env fusion inh 71[16.7 µM] (no result: NSD2 inh)
CCOC(=O)c1sc2nc(C)nc(NCc3ccccc3OC)c2c1C	PGC1a acetyl inh 62.9
CN(C)C(=O)/C(=C/c1ccc(-c2cccc([N+](=O)[O-])c2)o1)NC(=O)c1ccccc1	none
Cc1cccc(C2c3[nH]c4ccccc4c3CCN2Cc2cccn2-c2ncccn2)c1 (stereo not given)	AF4-AF9 inh 31.0
O=C(O)c1ccc(S(=O)(=O)N(Cc2ccc(F)cc2)C2CCCCC2)cc1	none (no result: INS-1E GSIS act)
COC(=O)C1=CN(c2cccc(OCc3ccccc3)c2)C(N)=C(C#N)C1c1ccccc1 (stereo not given)	none (no result: NSD2 inh, PGC1a acetyl inh, AF4-AF9 inh)
CCOc1cc(C2C(C#N)=C(N)SC(N)=C2C#N)ccc1OCCN1CCOCC1	INS-1E GSIS act 81.5 (no result: AF4-AF9 inh)
COc1ccccc1CNC(=O)CCS(=O)(=O)Cc1ccc(C)cc1	INS-1E GSIS act 88.1
CN(C)CC#Cc1ccc([C@@H]2[C@@H](CO)N3CCCCN(CC4CC4)C[C@@H]23)cc1	AF4-AF9 inh 26 (no result: NSD2 inh, Env fusion inh)
COc1cc2ccnc(C=O)c2cc1OC	none (no result: PGC1a acetyl inh, INS-1E GSIS act, AF4-AF9 inh, Env fusion inh)
Cc1noc(C)c1S(=O)(=O)N(C)C[C@@H]1Oc2ccc(NC(=O)Nc3ccccc3)cc2CC(=O)N([C@@H](C)CO)C[C@H]1C	none (no result: NSD2 inh, AF4-AF9 inh)
CCCCOP(=O)(c1ccc(N(C)C)cc1)C(O)c1cc(OC)c(OC)c(OC)c1 (stereo not given)	none
CCN(CC)C(=O)[C@H]1C[C@H](CC(=O)NCC23CC4CC(CC(C4)C2)C3)C(=O)N2CCc3c([nH]c4ccc(Cl)cc34)[C@]12C	Env fusion inh 65 (no result: NSD2 inh)
CCCCNC(=O)C[C@H]1C[C@@]2(C(=O)OC)C(=C[C@H](C(C)C)O[C@@H]2C2CC2)N(Cc2ccccc2)C1=O	none (no result: NSD2 inh, PGC1a acetyl inh)
C[C@@H](c1ccccc1)N1C[C@H](COCc2ccccc2)Oc2cc(N3CC[C@@H](N(C)C)C3)ccc2S1(=O)=O	none (no result: NSD2 inh, PGC1a acetyl inh, Env fusion inh)
C[C@H](NC(=O)c1ccco1)C(=O)NCCc1ccc(S(N)(=O)=O)cc1	none
O=C(Oc1ccc(N(C(=O)c2ccncc2)S(=O)(=O)c2ccc(F)cc2)cc1)c1ccncc1	none (no result: PGC1a acetyl inh)
O=C(Nc1ccc2c(c1)Cc1ccccc1-2)c1ccco1	none (no result: NSD2 inh, PGC1a acetyl inh, INS-1E GSIS act, AF4-AF9 inh)
COc1ccc(-c2cc(C)no2)cc1S(=O)(=O)NCCc1ccco1	AF4-AF9 inh 25.8
O=C(Nc1nnc(S(=O)(=O)N2CCOCC2)s1)c1ccccc1	AF4-AF9 inh 47.1 (no result: NSD2 inh, INS-1E GSIS act)
C[C@@H]1CN([C@H](C)CO)C(=O)c2cc(NS(=O)(=O)c3ccc(F)cc3)ccc2O[C@@H]1CN(C)Cc1ccc(C(F)(F)F)cc1	none (no result: NSD2 inh)
O=C(N/N=C/c1sc(N2CCOCC2)nc1-c1ccccc1)c1cccc(S(=O)(=O)N2CCCC2)c1	Env fusion inh 56.4 (no result: INS-1E GSIS act)
CC(C)CC(COCc1cccc(Cl)c1)N1CCN(C(=O)c2cccc(C(F)(F)F)c2)CCC1=O (stereo not given)	Env fusion inh 76.4 (no result: NSD2 inh)
Cc1cccc(NC(=O)Nc2c(C)n(C)n(-c3ccccc3)c2=O)c1	none
Cc1cn(C2CCCCC2)c(=O)n(-c2ccccc2)c1=O	none
COc1ccc(C(CCNCc2ccc(OC(C)C)cc2)C(C)C)cc1 (stereo not given)	AF4-AF9 inh inconclusive
CCC(C)(C)c1ccc(OCCCC[n+]2cccc(C)c2)c(C(C)(C)CC)c1	INS-1E GSIS act 185, Env fusion inh 129 (no result: PGC1a acetyl inh)
CC(=O)NCCNC(=O)CNC(=O)c1ccc(Cl)cc1	INS-1E GSIS act 47 (no result: PGC1a acetyl inh, AF4-AF9 inh)
CC(C)OCCCNc1ncc2c(n1)CC(c1ccccc1)CC2=O (stereo not given)	none (no result: PGC1a acetyl inh)
CCCNc1ncnc2[nH]ncc12	none
Cc1ccc(S(=O)(=O)Nc2ccc3c(c2)CC(=O)N([C@@H](C)CO)C[C@H](C)[C@@H](CN(C)CC2CCCCC2)O3)cc1	none (no result: NSD2 inh, Env fusion inh)
CCOc1ccccc1CN1[C@@H](c2ccc(OC)cc2)CC(C(=O)OC)(C(=O)OC)[C@H]1c1ccccc1	Env fusion inh 61 (no result: NSD2 inh, PGC1a acetyl inh)
COc1ccc(C)cc1NC(=O)c1cnc2scc(C)n2c1=O	Env fusion inh inconclusive (no result: NSD2 inh)
COC(=O)CN1C(c2ccccc2)=Nc2ccc(Cl)cc2C1c1ccccc1 (stereo not given)	Env fusion inh 105 (no result: INS-1E GSIS act, AF4-AF9 inh)
NC(=O)c1cc(N)ccc1N1CCCC1	NSD2 inh 51 (no result: AF4-AF9 inh)
Cc1ccc(-c2csc(NC(=O)C3CCN(S(=O)(=O)c4cccs4)CC3)n2)cc1	Env fusion inh 63.4 (no result: PGC1a acetyl inh, AF4-AF9 inh)
Cc1cn(CC(C)C)c(=O)n(-c2ccccc2)c1=O	INS-1E GSIS act 51
COc1ccc(S(=O)(=O)n2nc(-c3ccc(Cl)cc3)cc2N)cc1OC	none (no result: NSD2 inh)
C=CC(=O)N1C/C(=C/c2ccc(Cl)cc2)C(=O)/C(=C\c2ccc(Cl)cc2)C1	Env fusion inh 102 (no result: PGC1a acetyl inh, INS-1E GSIS act)
N#CC(C#N)=C/C(C#N)=C(/N)N1CCN(c2ccc(Cl)cc2)CC1	none (no result: Env fusion inh)
C1CN(CC2CCN(c3nc4nonc4nc3N3CCSCC3)CC2)CCO1	none
CCS(=O)(=O)c1ncc(Cl)c(C(=O)Nc2ccc(C)cc2)n1	INS-1E GSIS act 63 (no result: PGC1a acetyl inh)
O=[N+]([O-])c1cccc(COc2cccc(CN3CCOCC3)c2)c1	none (no result: NSD2 inh)
O=[N+]([O-])c1cccc(COc2ccccc2CN2CCOCC2)c1	Env fusion inh 55.6 (no result: NSD2 inh)
Cc1ccc(NC(=O)Cn2cc(S(=O)(=O)c3ccc(F)cc3)c(=O)c3cc(F)ccc32)cc1	none (no result: NSD2 inh)
N#CC1=C(N)OC2=C(C(=O)CC(c3ccccc3)C2)C1c1cccnc1 (stereo not given)	INS-1E GSIS act 47 (no result: PGC1a acetyl inh, AF4-AF9 inh, Env fusion inh)
FC(F)(F)c1nnc(N2CCN(c3ccc(Cl)cc3)CC2)s1	none

Assay outcomes (PubChem)
